# Data as given in the supplement of paper PMC9023506.
# Counter-ions that a name gives are not always drawn.
# Test system: Danio rerio larvae (5 dpf)
# Assay: activity during period 15 (no stimuli), difference vs DMSO (percentage points (treated minus DMSO)); higher = more of the behaviour than the DMSO vehicle control
# Conditions: 10 µM; exposure time: 3 h pre-incubation + 3 h imaging
# Method: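 5-dpf wild-type zebrafish larvae were imaged in 96-well plates. They were treated with 190 Tocris FDA-approved drugs at 10 µM (1 µl/ml DMSO) for 3 h before and 3 h during imaging at 28.5 °C, 48 larvae per drug. Automated image analysis gave % time moving and optomotor responses. Values are drug group mean minus DMSO vehicle mean (n=844), in percentage points, for 10 behaviours.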
row,SMILES,activity during period 15
1,CC(=O)Oc1ccccc1C(=O)O [Aspirin],-1.19
2,Cc1cn([C@H]2C=C[C@@H](CO)O2)c(=O)[nH]c1=O [Stavudine],-0.445
3,O=C(O)CCCc1ccccc1 [Sodium 4-Phenylbutyrate],0.951
4,CN1CCC[C@@H]1CCO[C@](C)(c1ccccc1)c1ccc(Cl)cc1 [Clemastine fumarate],5.26
5,C=CC(=O)N1CCC[C@@H](n2nc(-c3ccc(Oc4ccccc4)cc3)c3c(N)ncnc32)C1 [Ibrutinib],-4.55
6,C[C@H]1C[C@@H]2[C@H]([C@@H](O)C[C@@]3(C)[C@H]2CC[C@]3(O)C(=O)CO)[C@@]2(C)C=CC(=O)C=C12 [Methylprednisolone],-4.72
7,Nc1nc(NC2CC2)c2ncn([C@H]3C=C[C@@H](CO)C3)c2n1 [Abacavir hemisulfate],-3.3
8,Cc1nnc(C(C)C)n1C1C[C@H]2CC[C@@H](C1)N2CC[C@H](NC(=O)C1CCC(F)(F)CC1)c1ccccc1 (stereo in doubt) [Maraviroc],-3.11
9,Cc1cc2c(s1)Nc1ccccc1N=C2N1CCN(C)CC1 [Olanzapine],5.7
10,CCOC(=O)N1CCC(=C2c3ccc(Cl)cc3CCc3cccnc32)CC1 [Loratidine],-25
11,COc1cc2nc(N3CCN(C(=O)c4ccco4)CC3)nc(N)c2cc1OC [Prazosin hydrochloride],1.78
12,CN(C)CC/C=C1/c2ccccc2COc2ccc(CC(=O)O)cc21 [Olopatadine hydrochloride],-6.62
13,CC(C)c1nc(N(C)S(C)(=O)=O)nc(-c2ccc(F)cc2)c1/C=C/[C@@H](O)C[C@@H](O)CC(=O)O [Rosuvastatin calcium],15.5
14,CN(CCOc1ccc(CC2SC(=O)NC2=O)cc1)c1ccccn1 (stereo not given) [Rosiglitazone],7.42
15,CC(=O)Nc1ccc(O)cc1 [Acetaminophen],8.08
16,CC(=O)S[C@@H]1CC2=CC(=O)CC[C@]2(C)[C@H]2CC[C@@]3(C)[C@@H](CC[C@@]34CCC(=O)O4)[C@H]12 [Spironolactone],-1.27
17,N[C@@H]1[C@H]2CN(c3nc4c(cc3F)c(=O)c(C(=O)O)cn4-c3ccc(F)cc3F)C[C@@H]12 [Trovafloxacin mesylate],2.91
18,CCc1c2c(nc3ccc(OC(=O)N4CCC(N5CCCCC5)CC4)cc13)-c1cc3c(c(=O)n1C2)COC(=O)[C@]3(O)CC,-8.3
19,CN/C(=N\CCSCc1nc[nH]c1C)NC#N [Cimetidine],-5.2
20,CC(CCc1ccc(O)cc1)NCCc1ccc(O)c(O)c1 (stereo not given) [Dobutamine hydrochloride],-8.99

row,SMILES,activity during period 15
1,Cc1ccc(N(CC2=NCCN2)c2cccc(O)c2)cc1 [Phentolamine Mesylate],4.99
2,C/C(O)=C(\C#N)C(=O)Nc1ccc(C(F)(F)F)cc1 [Teriflunomide],10.3
3,Cc1nc(-c2ccc(OCC(C)C)c(C#N)c2)sc1C(=O)O [Febuxostat],10
4,CCOC(=O)C1=C(COCCN)NC(C)=C(C(=O)OC)C1c1ccccc1Cl (stereo not given) [Amlodipine besylate],3.16
5,Cc1nc(Nc2ncc(C(=O)Nc3c(C)cccc3Cl)s2)cc(N2CCN(CCO)CC2)n1 [Dasatinib],-15.1
6,CN(C)CCc1c[nH]c2ccc(C[C@H]3COC(=O)N3)cc12 [Zolmitriptan],2.6
7,CCCN(CCc1cccs1)[C@H]1CCc2c(O)cccc2C1 [Rotigotine hydrochloride],-35.4
8,CC(C)(C(=O)O)c1ccc(C(O)CCCN2CCC(C(O)(c3ccccc3)c3ccccc3)CC2)cc1 (stereo not given) [Fexofenadine hydrochloride],1.68
9,Clc1ccc(COC(Cn2ccnc2)c2ccc(Cl)cc2Cl)c(Cl)c1 (stereo not given) [Miconazole nitrate],-12.8
10,Nc1ncn([C@@H]2O[C@H](CO)[C@@H](O)[C@H]2O)c(=O)n1 [5-Azacytidine],1.42
11,CCCCCCCN(CC)CCCC(O)c1ccc(NS(C)(=O)=O)cc1 (stereo not given) [Ibutilide hemifumarate],-10
12,CN(CCOc1ccc(NS(C)(=O)=O)cc1)CCc1ccc(NS(C)(=O)=O)cc1 [Dofetilide],-9.09
13,COc1c(C)c2c(c(O)c1C/C=C(\C)CCC(=O)O)C(=O)OC2 [Mycophenolic acid],9.46
14,O=C(NCC1CCCCN1)c1cc(OCC(F)(F)F)ccc1OCC(F)(F)F (stereo not given) [Flecainide acetate],-6.75
15,Cc1cccc(CN2CCN(C(c3ccccc3)c3ccc(Cl)cc3)CC2)c1 (stereo not given) [Meclizine dihydrochloride],8.13
16,NC(=O)N1c2ccccc2C=Cc2ccccc21 [Carbamazepine],-0.716
17,CC(=O)Oc1cc2c(s1)CCN(C(C(=O)C1CC1)c1ccccc1F)C2 (stereo not given) [Prasugrel],11.8
18,COc1cc2nccc(Oc3ccc(NC(=O)C4(C(=O)Nc5ccc(F)cc5)CC4)cc3)c2cc1OC,16.2
19,CC1=Nc2ccc(Cl)cc2S(=O)(=O)N1 [Diazoxide],2.35
20,Cc1ccc(O)c([C@H](CCN(C(C)C)C(C)C)c2ccccc2)c1 [Tolterodine L-tartrate],13.9
